Experiment [1] can be described thus: antimalarial activity against Dd2 strain (AID 2302;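 active = growth inhibition above 50% at the single 2 µM test dose, taken to imply half-maximal potency below 2 µM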;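 note: 0% = DMSO untreated growth and 100% = chloroquine plus artemisinin killed control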). Conditions: P. falciparum Dd2 in RBCs, LDH growth readout, 72 h; at 2 µM; hits give high values.
A short description of experiment [2]: HepG2 cytotoxicity, primary screen, cytotoxicity control for P. falciparum antimalarial project, cell-based, ATP luminescence (AID 2303;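 active = inhibition above 50%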;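 note: 0% = DMSO wells and 100% = digitonin-killed cells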). To be noted: HepG2 viability, 24-48 h, at 10 µM, hits give high values.
For experiment [3], the target named is L-lactate dehydrogenase (Plasmodium falciparum (isolate CDC / Honduras)) (UniProt Q27743). Briefly: PfLDH activity inhibition – cell lysate, 3D7 strain, counter-screen for P. falciparum growth inhibition project (AID 2304).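 Note: 0% = vehicle and 100% = reference inhibitor.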 Conditions: P. falciparum 3D7 crude extract, LDH APAD/NBT absorbance; at 2 µM; hits give high values.
A short description of experiment [4]: inhibition of 3D7 malaria parasite growth – strain 3D7 (AID 2306).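 Note: 0% = DMSO wells and 100% = chloroquine plus artemisinin control wells.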 To be noted: P. falciparum 3D7 erythrocytic growth, LDH absorbance, 72 h; at 2 µM; hits give high values.
Experiment [5] deals with Calcium-dependent protein kinase 1 (Plasmodium falciparum (isolate 3D7)) (UniProt P62344). The experiment can be described thus: PfCDPK1 kinase inhibitors, biochemical, TCAMS library (AID 1159585; cut-off not given, nearly all actives have IC50 up to about 0.98 µM;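 note: inhibitors leave more ATP so luminescence rises with inhibition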). To be noted: recombinant PfCDPK1, Kinase-Glo ATP depletion luminescence.
In experiment [6] the target is Plasmodium falciparum protein kinase 6 (PK6, PF3D7_1337100) (UniProt Q8IDW1). The experiment can be described thus: PfPK6 kinase inhibitors, biochemical, TCAMS library (AID 1159586). Conditions: recombinant PfPK6, Kinase-Glo ATP depletion luminescence.
In experiment [7] the target is Protein kinase 7 (PK7), Plasmodium falciparum 3D7 (PF3D7_0213400) (UniProt Q7YTF7). The experiment can be described thus: inhibition of Plasmodium PK7 catalytic activity – biochemical, TCAMS antimalarial set, Kinase-Glo luminescence (AID 1159587). To be noted: recombinant PfPK7, Kinase-Glo ATP depletion luminescence.
The target of experiment [8] is Calcium-dependent protein kinase 4 (Plasmodium falciparum (isolate 3D7)) (UniProt Q8IBS5). Briefly: PfCDPK4 kinase inhibitors, biochemical, TCAMS library (AID 1159588; cut-off not given, nearly all actives have IC50 up to about 0.91 µM). Conditions: recombinant PfCDPK4, Kinase-Glo ATP depletion luminescence.

A number with no mark means an inactive call. For some assays here: Entries with a potency or affinity are not part of this list. Activity calls are given as the source filed them. Unless noted, the rule behind the calls is not given here.

Chain of Plasmodium falciparum protein kinase 6 (PK6, PF3D7_1337100) (Q8IDW1 1-305): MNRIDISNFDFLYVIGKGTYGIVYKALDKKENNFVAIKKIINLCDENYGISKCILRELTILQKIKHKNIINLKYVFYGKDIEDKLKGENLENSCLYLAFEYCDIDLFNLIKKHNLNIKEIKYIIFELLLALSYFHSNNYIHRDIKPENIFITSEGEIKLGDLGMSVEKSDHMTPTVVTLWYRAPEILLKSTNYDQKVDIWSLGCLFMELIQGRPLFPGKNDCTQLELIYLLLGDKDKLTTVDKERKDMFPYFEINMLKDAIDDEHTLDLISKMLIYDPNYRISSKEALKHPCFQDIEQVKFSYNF
Chain of Calcium-dependent protein kinase 4 (Plasmodium falciparum (isolate 3D7)) (Q8IBS5 whole entry, looked up): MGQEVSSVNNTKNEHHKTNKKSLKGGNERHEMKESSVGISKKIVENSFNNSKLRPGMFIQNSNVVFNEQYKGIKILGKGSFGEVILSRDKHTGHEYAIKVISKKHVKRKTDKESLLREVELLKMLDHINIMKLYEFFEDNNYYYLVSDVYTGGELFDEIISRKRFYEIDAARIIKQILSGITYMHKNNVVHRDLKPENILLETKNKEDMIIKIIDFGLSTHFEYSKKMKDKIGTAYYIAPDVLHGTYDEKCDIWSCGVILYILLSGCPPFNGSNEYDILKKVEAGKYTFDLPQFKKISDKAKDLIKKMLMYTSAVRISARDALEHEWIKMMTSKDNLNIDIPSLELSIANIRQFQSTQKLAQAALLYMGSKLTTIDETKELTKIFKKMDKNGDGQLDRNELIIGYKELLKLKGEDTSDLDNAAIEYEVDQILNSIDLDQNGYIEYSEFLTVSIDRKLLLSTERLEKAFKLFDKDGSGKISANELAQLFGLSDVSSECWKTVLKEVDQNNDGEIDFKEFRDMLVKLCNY
Chain of L-lactate dehydrogenase (Plasmodium falciparum (isolate CDC / Honduras)) (Q27743 whole entry, looked up): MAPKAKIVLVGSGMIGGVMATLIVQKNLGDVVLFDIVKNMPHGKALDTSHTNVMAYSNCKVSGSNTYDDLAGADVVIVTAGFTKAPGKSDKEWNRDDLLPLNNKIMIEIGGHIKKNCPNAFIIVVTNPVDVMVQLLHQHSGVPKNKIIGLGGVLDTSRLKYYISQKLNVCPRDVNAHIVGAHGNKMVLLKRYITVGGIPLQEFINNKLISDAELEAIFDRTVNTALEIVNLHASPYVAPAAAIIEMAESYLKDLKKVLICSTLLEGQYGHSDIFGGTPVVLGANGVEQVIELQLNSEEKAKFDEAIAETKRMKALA
Chain of Protein kinase 7 (PK7), Plasmodium falciparum 3D7 (PF3D7_0213400) (Q7YTF7 1-343): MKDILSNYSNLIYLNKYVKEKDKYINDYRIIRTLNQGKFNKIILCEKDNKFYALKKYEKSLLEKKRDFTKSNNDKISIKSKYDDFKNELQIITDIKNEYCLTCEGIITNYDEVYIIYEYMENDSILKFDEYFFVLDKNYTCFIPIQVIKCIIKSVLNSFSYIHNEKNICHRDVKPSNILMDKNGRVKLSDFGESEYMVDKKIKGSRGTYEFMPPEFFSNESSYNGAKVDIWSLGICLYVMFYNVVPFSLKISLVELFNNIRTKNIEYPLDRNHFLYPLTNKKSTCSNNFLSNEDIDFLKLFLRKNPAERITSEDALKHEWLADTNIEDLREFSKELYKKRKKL
Chain of Calcium-dependent protein kinase 1 (Plasmodium falciparum (isolate 3D7)) (P62344 whole entry, looked up): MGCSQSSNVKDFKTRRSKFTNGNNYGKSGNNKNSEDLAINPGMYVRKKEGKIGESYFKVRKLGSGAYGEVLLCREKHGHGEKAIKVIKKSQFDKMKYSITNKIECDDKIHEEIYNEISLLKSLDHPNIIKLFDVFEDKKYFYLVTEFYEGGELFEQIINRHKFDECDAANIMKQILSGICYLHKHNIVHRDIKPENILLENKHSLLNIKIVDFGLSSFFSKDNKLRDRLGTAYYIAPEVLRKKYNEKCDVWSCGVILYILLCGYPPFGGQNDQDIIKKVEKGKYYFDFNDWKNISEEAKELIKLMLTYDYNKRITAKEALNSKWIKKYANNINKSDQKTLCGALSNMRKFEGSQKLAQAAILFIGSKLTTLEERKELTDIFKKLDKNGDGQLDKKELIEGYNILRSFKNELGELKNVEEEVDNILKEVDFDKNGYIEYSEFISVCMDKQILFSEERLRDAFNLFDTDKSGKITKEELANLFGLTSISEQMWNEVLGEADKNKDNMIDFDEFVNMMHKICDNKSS

For the compound `COc1cc(Cc2cnc(N)nc2N)c2c(c1OC)OC(C)(C)C=C2`, the growth inhibition in experiment [1] is 2%; in experiment [4], 93% (active). Besides, the values for the inhibition in experiment [2] and in experiment [3] were 7% and -3%, respectively. The outcome in experiment [5], in experiment [6], in experiment [7] and in experiment [8] was inactive.
Consider `Cc1cccc2[nH]c(-c3cccc(-c4ccc(NC(=O)CN5CCOCC5)cc4)c3)nc12`, for which the growth inhibition is 12% in experiment [1] and 94% (active) in experiment [4]. The inhibition in experiment [2] is 59% (active); in experiment [3], 4%. The result in experiment [5], in experiment [6], in experiment [7] and in experiment [8] was inactive.
As to `COc1ccc(-c2nonc2NC(=O)c2ccc(OC(C)C)cc2)cc1OC`, the growth inhibition is 99% (active) in experiment [1] and 100% (active) in experiment [4]. Also, the results for the inhibition in experiment [2] and in experiment [3] were 11% and -3%, respectively. In addition, the result in experiment [5], in experiment [6], in experiment [7] and in experiment [8] was inactive.
Regarding `O=C(C=Cc1ccc(Cl)c(Cl)c1)NCCCCCN1CCC(CCNC(=O)c2ccc3c(c2)OCO3)CC1`, the growth inhibition in experiment [1] was 2%; in experiment [4], 99% (active). Also, the figures for the inhibition in experiment [2] and in experiment [3] were 35% and -3%, respectively. The result in experiment [5], in experiment [6], in experiment [7] and in experiment [8] was inactive.
On to `CCC(Cc1cnc2nc(N)nc(N)c2n1)c1ccc(C(=O)O)cc1` (configuration not stated), for which the growth inhibition in experiment [1] was -2%; in experiment [4], 93% (active). The inhibition is 15% in experiment [2] and -2% in experiment [3]. Further, the result in experiment [5], in experiment [6], in experiment [7] and in experiment [8] was inactive.
In the case of `COc1ccccc1C(=O)Nc1ccc(Nc2nc(C)cc(N3CCOCC3)n2)cc1`, the results for the growth inhibition in experiment [1] and in experiment [4] were 22% and 98% (active), respectively. The inhibition in experiment [2] was 28%; in experiment [3], -3%. For the same compound, the outcome in experiment [5], in experiment [6], in experiment [7] and in experiment [8] was inactive.
Regarding `CCCCCCN1CCCN(Cc2cccc(C(=O)Nc3ccc(C(C)(C)C)cc3)c2)CC1`, the growth inhibition in experiment [1] was 23%; in experiment [4], 93% (active). Also, the figures for the inhibition in experiment [2] and in experiment [3] were 41% and 0%, respectively. The result in experiment [5], in experiment [6], in experiment [7] and in experiment [8] was inactive.
`NC1CCN(Cc2cccc(-c3csc(-c4nc5ccccc5[nH]4)c3)c2)C1` (configuration not stated): the growth inhibition in experiment [1] is 10%; in experiment [4], 99% (active). The inhibition in experiment [2] was 10%; in experiment [3], 2%. Further, the outcome in experiment [5], in experiment [6], in experiment [7] and in experiment [8] was inactive.
As for `COc1ccc(Cl)cc1N1CCN(CCCNC(=O)c2ccc(-c3nc4cc(Cl)c(F)cc4[nH]3)cc2)CC1`, the growth inhibition is 98% (active) in experiment [1] and 101% (active) in experiment [4]. In addition, the inhibition was 3% in experiment [2] and 6% in experiment [3]. Further, the outcome in experiment [5], in experiment [6], in experiment [7] and in experiment [8] was inactive.
In the case of `CC(C)CN1CCCN(Cc2cccc(NC(=O)c3ccc(Cl)c(Cl)c3)c2)CC1`, the growth inhibition is 9% in experiment [1] and 91% (active) in experiment [4]. In addition, the inhibition in experiment [2] is 10%; in experiment [3] it was 0%. Further, the outcome in experiment [5], in experiment [6], in experiment [7] and in experiment [8] was inactive.
In the case of `COc1ccc(CNc2ncnc3c2[nH]c2ccc(F)cc23)cc1`, the growth inhibition was 71% (active) in experiment [1] and 93% (active) in experiment [4]. Besides, the inhibition was 38% in experiment [2] and -3% in experiment [3]. The outcome in experiment [5], in experiment [6], in experiment [7] and in experiment [8] was inactive.
`c1cc(CNC2Cc3ccc(-c4cccs4)cc3C2)cc(-n2ccnc2)c1` (configuration not stated): the growth inhibition is 63% (active) in experiment [1] and 100% (active) in experiment [4]. Also, the inhibition in experiment [2] is 0%; in experiment [3] it was -1%. Also, the result in experiment [5], in experiment [6], in experiment [7] and in experiment [8] was inactive.
As to `COc1ccc(CNc2nccc3ccc(-c4ccc(N)nc4)cc23)cc1`, the growth inhibition in experiment [1] is 49%; in experiment [4], 93% (active). Also, the results for the inhibition in experiment [2] and in experiment [3] were 7% and 2%, respectively. The result in experiment [5], in experiment [6], in experiment [7] and in experiment [8] was inactive.
As for `NCCCNc1ccnc2cc(Cl)ccc12`, the growth inhibition is 25% in experiment [1] and 101% (active) in experiment [4]. The results for the inhibition in experiment [2] and in experiment [3] were 14% and 0%, respectively. Also, the outcome in experiment [5], in experiment [6], in experiment [7] and in experiment [8] was inactive.
`CC(Cc1ccc(OCC(=O)NCC2CCN(CCc3cccc(Cl)c3)CC2)cc1)NCCc1cccc(Cl)c1` (configuration not stated): the growth inhibition in experiment [1] was 85% (active); in experiment [4] it was 96% (active). Further, the inhibition in experiment [2] is 100% (active); in experiment [3], -8%. Moreover, the result in experiment [5], in experiment [6], in experiment [7] and in experiment [8] was inactive.
With `O=C(Nc1cn(-c2ccc(OCc3cccc(F)c3)c(Cl)c2)c2ncncc12)c1ccncc1`, the growth inhibition is 81% (active) in experiment [1] and 100% (active) in experiment [4]. In addition, the figures for the inhibition in experiment [2] and in experiment [3] were 13% and 0%, respectively. The result in experiment [5], in experiment [6], in experiment [7] and in experiment [8] was inactive.
Turning to `CC(C)(C)c1nn(-c2ccccc2)c2[nH]c(=O)c(CNCc3ccccc3)cc12`, the growth inhibition in experiment [1] is 91% (active); in experiment [4], 90% (active). For the same compound, the inhibition was 5% in experiment [2] and 2% in experiment [3]. Besides, the result in experiment [5], in experiment [6], in experiment [7] and in experiment [8] was inactive.
Regarding `O=C(/C=C/c1ccc(Cl)c(Cl)c1)N1CCC(CN2CCC(c3c[nH]c4ccncc34)CC2)CC1`, the growth inhibition in experiment [1] is 72% (active); in experiment [4] it was 101% (active). Further, the inhibition in experiment [2] was 44%; in experiment [3], 0%. The result in experiment [5], in experiment [6], in experiment [7] and in experiment [8] was inactive.
As to `O=C(CSc1nccn1C1CCCCC1)Nc1cc(C(F)(F)F)ccc1Cl`, the growth inhibition is 95% (active) in experiment [1] and 96% (active) in experiment [4]. Moreover, the results for the inhibition in experiment [2] and in experiment [3] were 2% and -1%, respectively. The outcome in experiment [5], in experiment [6], in experiment [7] and in experiment [8] was inactive.

For the origin of these results see PubChem BioAssay.
